Measurements reported in PubChem BioAssay AID1259417 (TB Discovery Research, Infectious Disease Research Institute, 2018).
The campaign covered roughly 1,100 compounds. About 760 (69%) were called active. How the calls were made is not given here. The set was probably picked from earlier hits. The list shows a part of the results.

Assay: M. tuberculosis growth inhibition, HTS (AID 1259417);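 further: bacteria grown with compound for 5 days at 37 °C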
Conditions: stronger effect = higher value, concentration not given here
[1] = M. tuberculosis DsRed fluorescence growth inhibition
[2] = M. tuberculosis growth inhibition

| SMILES | inhibition [1] | inhibition [2] |
| --- | --- | --- |
| CC(C)(C)c1ccc(C(=O)N2N=C(c3ccccc3)CC2(O)C(F)(F)F)cc1 (configuration not stated) | 2.12% (inactive) | -7.59% |
| COC(=O)c1ccc2nc(C)cc(Nc3ccc(OCc4ccccc4)cc3)c2c1 | 92.1% (active) | 99.7% |
| c1ccc(Nc2nc(-c3ccccn3)cs2)cc1 | 88.2% (active) | 91.8% |
| O=C(Oc1cccc2cccnc12)c1ccco1 | 101% (active) | 99.7% |
| CCCCOC(=O)CSc1nc(N)c(C#N)c(-c2ccc(OC)cc2)c1C#N | 4.48% (active) | 30.9% |
| C#CCOCCOCCOCCNc1nc(N2CCN(C(=O)[C@H](Cc3cc4ccccc4[nH]3)n3cc([C@@H](N)CC(C)C)nn3)CC2)nc(N2CCN(C(=O)[C@H](Cc3cc4ccccc4[nH]3)n3cc([C@@H](N)CC(C)C)nn3)CC2)n1 | 68% (active) | 50.3% |
| OC(COCCC12CC3CC(CC(C3)C1)C2)CN1CCc2ccccc2C1 (configuration not stated) | 1.19% (inactive) | 10.3% |
| Cn1ccnc1C(O)c1cc(C(C)(C)C)c(O)c(C(C)(C)C)c1 (configuration not stated) | 22.8% (inactive) | 28.3% |
| CCC(=Nc1ccccc1O)C1=C(O)CC(c2ccccc2)CC1=O (configuration not stated) | 98.9% (active) | 98.8% |
| CCOC(=O)c1cnc(-n2nc(C)cc2C)nc1Nc1ccc(OC)cc1 | 54% (active) | 30.7% |
| Cc1cc(C)cc(NC(=O)COc2cccc(C=O)c2)c1 | 4.11% (inactive) | 13.2% |
| COC(=O)CSc1cc(SCC(=O)OC)c(C#N)c(SCC(=O)OC)c1 | 28.8% (inactive) | 23.9% |
| O=C(c1cccc(Cl)c1)N1N=C(c2ccc(Cl)cc2)CC1(O)C(F)(F)F (configuration not stated) | 7.75% (inactive) | 23.1% |
| CC(=O)OCCNc1cc(SCc2ccco2)c2nonc2c1[N+](=O)[O-] | 14.7% (inactive) | 11.3% |
| CC(C)OC(=O)COc1ccc2cc(-c3ccccc3)c(=O)oc2c1 | 61.1% (active) | 80.6% |
| CCC1=NN(C(=O)c2ccncc2)C(O)(c2ccc(Br)cc2)C1 (configuration not stated) | 97.9% (active) | 93.4% |
| O=C(Nc1nnc(-c2cc(Cl)ccc2Cl)o1)c1cccs1 | 83.8% (active) | 82.4% |
| CSc1ncnc2c1ncn2CC(=O)Nc1ccc(C)c(C)c1 | 32.5% (active) | 19.8% |
| COCCCNC(=O)c1c(NC(=O)c2ccccc2OC)sc2c1CCCC2 | 2.12% (inactive) | -22.4% |

| SMILES | inhibition [1] | inhibition [2] |
| --- | --- | --- |
| COc1cc(NC(=O)c2cc3ccccc3o2)ccc1NC(=O)c1ccccc1Cl | 2.65% (inactive) | -0.577% |
| CCOC(=O)CSc1ncnc2c1cnn2-c1ccccc1 | 13.4% (active) | 70.7% |
| C=CCNc1nnc(Sc2ncccc2[N+](=O)[O-])s1 | 97.9% (active) | 98.2% |
| Cc1ccc(-n2cnc3cc(NCc4cccs4)ccc32)cc1 | 18.8% (active) | 35.4% |
| CCn1c(C=Cc2ccc([N+](=O)[O-])o2)nc2ccc(I)cc2c1=O | 36.1% (active) | 34.3% |
| CCOc1cc(C(=O)ON=C(N)Cc2ccc(Cl)cc2Cl)cc(OCC)c1OCC | 4.39% (inactive) | -6.22% |
| CC(C)=CCN1CCN(CCC2=C(C)CCCC2(C)C)CC1CCO (configuration not stated) | -2.34% (inactive) | -26.9% |
| CCOC(=O)CSc1nnc(-c2cccc(Br)c2)o1 | 67.1% (active) | 85.8% |
| Cc1cccc2sc(N(CCCn3ccnc3)C(=O)c3ccco3)nc12 | 98.6% (active) | 99.8% |
| CC(C)(C)n1cnc2cc(NC(=O)c3ccc(Cl)cc3)ccc21 | 19.9% (inactive) | 28.4% |
| Fc1cccc2sc(Nc3nc(-c4ccccn4)cs3)nc12 | 99.5% (active) | 101% |
| Cc1cc(C)cc(COc2ccc3c(C)c(CCC(=O)O)c(=O)oc3c2C)c1 | 13.5% (inactive) | -13.6% |
| Cc1cn2c3c(=O)[nH]c(=O)n(C)c3nc2n1CCCNc1ccccc1 | 34.8% (active) | 31.6% |
| CCOC(=O)C(Cc1ccccc1)C(=O)Nc1cccc2ccccc12 (configuration not stated) | -0.257% (inactive) | -5.18% |
| O=C(OCn1nnc2ccccc2c1=O)c1ccco1 | 20.6% (active) | 47% |
| Cn1nc([N+](=O)[O-])nc1Oc1ccc(C(C)(C)C)cc1 | 96.8% (active) | 94.8% |
| CCOC(=O)c1c(C)oc2ccc(OC(=O)c3cccs3)cc12 | -0.261% (inactive) | 2.41% |
| CN(C)c1ccc(Nc2nc(-c3ccccn3)cs2)cc1 | 54.1% (active) | 38.2% |
| Cc1ccc(NCc2nnc(SCC(=O)OC3CCCCC3)o2)c(C)c1 | 91.7% (active) | 95% |

| SMILES | inhibition [1] | inhibition [2] |
| --- | --- | --- |
| Cc1ccc(-c2nnc(NC(=O)c3ccccc3Cl)o2)c(C)c1 | 24.1% (active) | 62.8% |
| Cc1ccc2c(c1)c1ncnc(N3CCc4ccccc4C3)c1n2C | 99.1% (active) | 100% |
| CCOC(=O)C(Oc1ccc2oc(C)c(C(=O)OC)c2c1)c1ccccc1 (configuration not stated) | -0.568% (inactive) | -19.6% |
| O=c1oc2ccccc2nc1/C=C(O)/C=C\c1ccccc1 | 99.1% (active) | 98.9% |
| CCC(=O)Oc1cccc2ccc(C=Cc3ccccc3F)nc12 | 92.1% (active) | 87.6% |
| CCCCCCCCOC(=O)c1c(CSC(=N)N)n(C)c2cc(Br)c(OC(C)=O)cc12 | 26.7% (inactive) | 4.13% |
| CCOC(=O)C1CCN(C2=NC(=O)C(=Cc3ccc(Cl)cc3Cl)S2)CC1 | 51.5% (active) | 55.8% |
| Cc1ccc(-c2nnc(NC(=O)C3CC3)o2)c(C)c1 | 49.6% (active) | 76.4% |
| Cc1ccc(OCCN2CCN(c3nc(NCc4ccccc4)c4ccccc4n3)CC2)cc1 | -1.14% (inactive) | -0.136% |
| COC(=O)CSc1ccc(C#N)c(SCC(=O)OC)c1 | -1.74% (active) | 42.7% |
| COC(=O)COc1ccc2c(=O)c(-c3ccccc3OC)coc2c1 | 16.1% (active) | 38.3% |
| CCn1c2ccccc2c2cc(CN3CCC(N4CCN(c5ccccc5)CC4)CC3)ccc21 | -3.76% (inactive) | -28% |
| CCC(C)c1ccc(OCCn2ccnc2)cc1 (configuration not stated) | 99.2% (active) | 99.6% |
| Clc1ccc2c(c1)C1=C(C(c3ccncc3)O2)C(c2ccc(Br)cc2)n2ncnc2N1 (configuration not stated) | 96% (active) | 93.9% |
| Cc1cc2c(cc1C)N(Cc1ccc(C(C)(C)C)cc1)C1=NCCCN12 | 95% (active) | 99.7% |
| Oc1ccc(CSc2ccccc2)c2cccnc12 | 29% (active) | 45.1% |
| Cc1ccc(-c2nnc(NC(=O)c3ccccc3Br)o2)c(C)c1 | 6.55% (inactive) | 19.3% |
| COc1ccc(C(=O)Nc2cc(OC)c(NC(=O)c3ccco3)cc2OC)cc1 | 0.929% (inactive) | -7.24% |
